Rows were chosen to be rich in hits. Some 3.7% of all compounds tested hit in one or more screens of this group.
MazEF act: MazEF (E. coli) toxin RNase activation. P0AE70. FAM/BHQ RNA-DNA oligo cleavage fluorescence, 5 h. activation, % at 20 µM. actives 0.32% (n = 350,000); in the data active means activation above about 50%
BoNT A protease: BoNT A light chain protease inhibition. multiplex microsphere protease substrate cleavage, flow cytometry. actives 0.17% (n = 360,000). inhibition, % at 10 µM. AID 588499; further: plate controls were buffer without enzyme for full effect and enzyme alone for no effect
Autofluor counter: flagged as autofluorescent in microsphere protease counterscreen; compound autofluorescence counterscreen, microsphere flow cytometry; hits give high values; fluorescence intensity (concentration not given with the values); actives 3.1% (n = 360,000); in the data active means fluorescence intensity above about 16000; inconclusive means no clear call, values can overlap the other calls
Anthrax LF prot: blocks Bacillus anthracis lethal factor protease | P15917 | multiplex microsphere protease cleavage assay, LF | inhibition, % at 10 µM | actives 0.12% (n = 360,000); further: plate controls were buffer without enzyme for full effect and enzyme alone for no effect
Target sequence (P15917 whole entry, looked up): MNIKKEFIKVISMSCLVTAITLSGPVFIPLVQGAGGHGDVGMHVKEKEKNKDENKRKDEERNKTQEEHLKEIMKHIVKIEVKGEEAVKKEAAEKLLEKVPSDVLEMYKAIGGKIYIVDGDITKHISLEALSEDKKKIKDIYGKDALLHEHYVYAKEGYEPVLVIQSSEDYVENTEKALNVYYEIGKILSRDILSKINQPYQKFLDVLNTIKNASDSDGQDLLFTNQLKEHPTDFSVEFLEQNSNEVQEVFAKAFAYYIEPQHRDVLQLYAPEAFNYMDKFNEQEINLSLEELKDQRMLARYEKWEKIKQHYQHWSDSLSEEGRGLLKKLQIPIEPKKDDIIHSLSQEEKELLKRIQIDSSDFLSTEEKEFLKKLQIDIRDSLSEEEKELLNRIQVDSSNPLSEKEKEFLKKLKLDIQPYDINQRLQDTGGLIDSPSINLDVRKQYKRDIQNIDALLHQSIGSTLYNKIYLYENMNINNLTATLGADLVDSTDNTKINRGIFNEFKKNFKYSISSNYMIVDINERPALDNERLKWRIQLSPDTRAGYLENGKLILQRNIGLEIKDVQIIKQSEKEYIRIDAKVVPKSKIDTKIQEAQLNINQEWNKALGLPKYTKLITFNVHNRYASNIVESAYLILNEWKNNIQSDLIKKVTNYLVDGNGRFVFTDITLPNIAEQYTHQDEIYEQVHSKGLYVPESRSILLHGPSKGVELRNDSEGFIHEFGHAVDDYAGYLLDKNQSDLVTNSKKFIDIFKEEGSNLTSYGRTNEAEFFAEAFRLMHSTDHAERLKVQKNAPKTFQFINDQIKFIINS
BoNT F protease: BoNT F light chain protease inhibition | AID 588497 | inhibition, % at 10 µM | actives 0.22% (n = 360,000) | Multiplex microsphere protease cleavage assay, flow cytometry; in the data active means inhibition above about 35%, passing the limit was not always enough; inconclusive means no clear call, values can overlap the other calls; further: plate controls were buffer without enzyme for full effect and enzyme alone for no effect
Starred values were filed as active, the others as inactive; u = inconclusive; x = not tested or not shown. Unless noted, no stated cut-off is given here; in the data, active means inhibition above about 30%; inconclusive means no clear call, values can overlap the other calls; inactive means below that.

SMILES | MazEF act | BoNT A protease | Autofluor counter | Anthrax LF prot | BoNT F protease
Cc1ccc(C(=O)O)cc1-c1ccc(/C=C2/NC(=O)N(c3ccccc3)C2=O)o1 | 0 | 0 | 23411* | 2 | 0
CSc1ncnc2c1ncn2CCCN1CCN(C(=O)C2CC2)CC1 | 7 | 0 | 2883 | 4 | -5
COc1cccc(C(=O)NCc2nnc(SCC(=O)Nc3nccs3)n2-c2cccc(C)c2)c1 | 7 | -2 | 16987* | 1 | -6
O=C(NC1CCCC1)c1cnn2c(C(F)(F)F)cc(-c3ccco3)nc12 | 7 | 2 | 20185* | -1 | 2
CC(NC(=O)c1cc2c(s1)CCCC2)C(C)(C)C (centres undefined) | -17 | 20 | 16452* | -20 | 24
COCCNC(=O)c1ccc(Cn2c(=S)[nH]c3cc4c(cc3c2=O)OCO4)cc1 | 2 | 1 | 22929* | 1 | -1
O=C(CSc1nn(-c2ccccc2)c(=S)s1)NC(=O)NCc1ccco1 | -2 | -2 | 23530* | 0 | -1
CC[n+]1c(/C=C(\C)OC)sc2ccccc21 | 2 | 0 | 4602 | 0 | -6
Cn1c(SCc2nc(-c3ccc(Cl)cc3)no2)nnc1-c1cccs1 | -9 | 2 | 15475 | -2 | 1
CC(=O)N1CCc2cc(S(=O)(=O)NC(C)c3ccccc3)ccc21 (centres undefined) | 0 | 0 | 5558 | 2 | 2
CC(C)CNC(=S)NC1CCCC1 | -7 | u | 20457* | -2 | -4
CN(C)c1ccc(CN(C(=O)COc2ccccc2)C2CCS(=O)(=O)C2)cc1 (centres undefined) | -8 | -2 | 16811* | -2 | -6
CC(C)CNC(=O)c1cc2nc(C3CC3)cc(C(F)(F)F)n2n1 | 2 | 1 | 3223 | -2 | -25
O=C(CSc1ncccn1)NC1CCS(=O)(=O)C1 (centres undefined) | 3 | -4 | 4920 | -2 | u
Cc1cc(C)nc(NS(=O)(=O)c2ccc(NC(=O)CCN3C(=O)c4ccccc4C3=O)cc2)n1 | 0 | -2 | 16582* | 0 | -4
COCCCN1C(=O)C(CC(=O)NCCN2CCOCC2)CC(C(=O)N2CCOCC2)=C1C (centres undefined) | x | 0 | 5238 | -3 | 3
O=S1(=O)CC(N2CC=CC2)CN1Cc1ccc(F)cc1 (centres undefined) | x | 0 | 4244 | -8 | -13
COc1ccc(-c2nsc(C(=O)N(c3ccc(F)cc3)C(C(=O)NC3CCCC3)c3ccc(OC)cc3)c2N)cc1 (centres undefined) | -4 | -1 | 23904* | -3 | 1
NC(=O)CCCCC(=O)OCCCc1cccs1 | 1 | -1 | 16230* | 0 | 1
COc1ccc(Cn2nnnc2C(c2cc3ccc(OC)cc3[nH]c2=O)N2CCCCCC2)cc1 (centres undefined) | -6 | 6 | 22040* | 9 | 2
CC(Sc1nnc(-c2ccccc2F)n1N)C(=O)NCC1CCCO1 (centres undefined) | -2 | 4 | 4136 | 0 | u
COc1ccc(C(O)c2ncc(-c3ccccc3Cl)[nH]2)cc1 (centres undefined) | x | 0 | 3983 | -4 | -4
COc1ccc(NC(=O)CC2C(=O)N(C)C(=S)N2Cc2ccco2)cc1 (centres undefined) | 2 | 0 | 2468 | -1 | -8
COc1ccc(S(=O)(=O)Nc2ccc3c(c2)C(=O)N([C@H](C)CO)C[C@H](C)[C@@H](CN(C)C(=O)Nc2ccc(C(F)(F)F)cc2)OCCCC[C@H](C)O3)cc1 | -5 | 0 | 3842 | 4 | -2
CC(C)NC(=S)N/N=C/c1c[nH]c2ccccc12 | -3 | -1 | 2359 | -2 | -6
SMILES | MazEF act | BoNT A protease | Autofluor counter | Anthrax LF prot | BoNT F protease
CCn1c(CSc2nc3ccccc3s2)nnc1SCC(N)=O | 3 | -2 | 20063* | 0 | -3
O=C(Cn1c(=O)c2c(ncn2Cc2ccccc2)n(Cc2ccccc2)c1=O)NC1CC1 | -30 | 1 | 19673* | -2 | 0
COc1ccccc1NC(=O)c1ccccc1NC(=O)c1cc(Cl)ccc1NC(=O)c1ccco1 | -6 | u | 21221* | 0 | 3
O=C(c1cccs1)n1cc(C(=S)N2CCOCC2)c2ccccc21 | -4 | 0 | 20879* | -1 | 1
CC(O)c1cccc(N=Cc2ccc3ccccc3c2O)c1 (centres undefined) | -24 | 6 | 3851 | 42* | u
Cc1ccc(-n2c(CCC(=O)O)ccc2-c2cccs2)cc1 | -26 | -2 | 23564* | 4 | -2
CCC1Oc2ccc(C)cc2N(CC(=O)NCCCN2CCCCC2CC)C1=O (centres undefined) | 4 | -4 | 24712* | -4 | -6
CCSc1nnc(NC(=O)c2cccnc2)s1 | -15 | 10 | 19138* | -5 | 13
COc1ccccc1C1SCCN1S(C)(=O)=O (centres undefined) | 2 | 0 | 2481 | -5 | 8
COc1ccc(Cc2nnc(NC(=O)c3ccc(OC)c(OC)c3)s2)cc1OC | 8 | -1 | 4416 | -1 | -8
CSc1ccc(/C=N/n2c(C)cc(C)cc2=O)cc1 | 4 | u | 23602* | 0 | -5
COCCCn1c(=N)c(C(=O)NCc2ccc3c(c2)OCO3)cc2c(=O)n3cccc(C)c3nc21 | 6 | 1 | 5084 | 0 | -3
O=C(CSc1cc(Cl)ccc1Cl)NCC1CCCO1 (centres undefined) | -2 | 1 | 22708* | -1 | 0
COc1ccc2cc(C(c3nnnn3C3CCCCC3)N3CCCCCC3)c3nnnn3c2c1 (centres undefined) | 1 | 0 | 3526 | -2 | -18
COc1cccc(NC(=O)c2ccc3c(c2)C(=O)N(CC2CCCO2)C3=O)c1 (centres undefined) | -1 | -2 | 5437 | 0 | 4
CN(Cc1ccc(C(C)(C)C)cc1)C(=O)C1CCN(C(=O)Nc2ccccc2)CC1 | -3 | -2 | u | -4 | -4
CCCN1CCc2c(sc3nc(SCC)n(-c4ccccc4)c(=O)c23)C1 | -5 | 34* | 5969 | 15 | 5
O=C(CCC(=O)c1cccs1)NCCc1ccc(F)cc1 | -5 | 0 | 5723 | -1 | 5
Cc1cccc(NC(=O)CN(C)S(=O)(=O)c2ccc(Cl)cc2)n1 | -5 | -1 | 9907 | -3 | -5
Cc1ccc(-c2cc(C(=O)NCc3cccnc3)no2)cc1 | 3 | 9 | 17516* | -11 | 10
Cc1[nH]c2ccccc2c1/C=N/Nc1ccc([N+](=O)[O-])cc1 | 18 | 2 | 2996 | -25 | -136
CCOC(=O)C1CCCN(C(=O)c2cn(C)c3ccc(S(=O)(=O)N4CCCC4)cc3c2=O)C1 (centres undefined) | 6 | u | 21667* | 0 | 4
Fc1cccc(C[n+]2csc3ccccc32)c1 | 7 | -3 | 17119* | -3 | -9
O=C(c1csc2c1CCCC2)N1CCN(c2cccc(C(F)(F)F)c2)CC1 | -6 | 0 | 9492 | -13 | -2
COC(=O)c1cc(-c2ccccc2)sc1NC(=O)CN1C(=O)c2ccccc2C1=O | -10 | u | 23511* | -4 | -2
SMILES | MazEF act | BoNT A protease | Autofluor counter | Anthrax LF prot | BoNT F protease
C[C@H](NC(=O)c1[nH]cnc1C(=O)N[C@@H](C)CO)c1ccccc1 | 4 | -1 | 4696 | -5 | -2
CC(C)c1nc2cc(C(=O)N3CCNC(=O)C3c3cccc(F)c3)ccc2o1 (centres undefined) | 7 | 1 | 5262 | -2 | -3
CCn1c2ccccc2c2cc(NC(=O)c3cccc(OC)c3OC)ccc21 | -6 | 3 | 2025 | 0 | -16
Cc1cc(C)c(C(N)=O)c(SCC(=O)c2cc(C)c(C)cc2C)n1 | -4 | 0 | 2489 | 0 | -1
CC(C)c1[nH]nc2c1C(c1cccnc1)C(C#N)=C(N)O2 (centres undefined) | -9 | -1 | 19924* | 0 | -1
CCn1c(C)nc2cc(-c3nnc(-c4c(-c5ccccc5)noc4C)o3)ccc21 | 5 | 0 | 16285* | 0 | 0
